Experimental data taken from PubChem BioAssay (NCI).
Where “and” joins values, the source holds several entries; their conditions need not be identical. Equal entries are not always repeated. This is part of a sample that, as a whole, favours compounds with a hit. Of some 83,000 tested, about 20% had one in any assay.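 Interpretation: 100, growth as untreated; towards 0, rising growth inhibition; 0, no net growth; 0 to -100, cell death. Compounds scoring below 10 were considered active.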 Calls of active or inactive are those of the source.

Columns and labels:
Test in all cases: NCI-60 one-dose screen, 48 h (100 = growth as untreated, 0 = no growth, -100 = all killed)
Conditions in all cases: 10 µM unless noted
[1] = test system: T-47D breast
[2] = test system: BT-549 breast
[3] = test system: MDA-MB-435 melanoma
[4] = test system: SW-620 colon
[5] = test system: MCF7 breast
[6] = test system: HCT-116 colon
[7] = test system: HCC-2998 colon
[8] = test system: KM12 colon
[9] = test system: MDA-MB-468 breast

Cc1ccc(N=Nc2c(N)nn3c(-c4cc5ccccc5oc4=O)ccnc23)cc1
growth [1]: 55.7% (inactive) | growth [2]: 74.5% (inactive) | growth [3]: 55.9% (inactive) | growth [4]: 30.7% (inactive) | growth [5]: 26.6% (inactive) | growth [6]: 11.1% (inactive) | growth [7]: -21.1% (active) | growth [8]: 31.3% (inactive) | growth [9]: 14.9% (inactive)

CS(=O)(=O)Nc1cc(-c2ccc3ncnc(Nc4ccc(OCc5cccnc5)c(Cl)c4)c3c2)cnc1Cl
growth [1]: -39% (active) | growth [2]: -55.6% (active) | growth [3]: -9.37% (active) | growth [4]: 6.78% (active) | growth [5]: -8.39% (active) | growth [6]: -71.6% (active) | growth [7]: -60.4% (active) | growth [8]: 10.8% (inactive) | growth [9]: -81.3% (active)

COc1ccc(N=Nc2c(N)nn3c(-c4cc5cc(Br)ccc5oc4=O)ccnc23)cc1
growth [1]: 10.8% (inactive) | growth [2]: -2.5% (active) | growth [3]: 54.2% (inactive) | growth [4]: 56.1% (inactive) | growth [5]: 26.4% (inactive) | growth [6]: 23.8% (inactive) | growth [7]: 20.2% (inactive) | growth [8]: 36.1% (inactive) | growth [9]: -22.7% (active)

C=CCSc1nnc(-c2ccc(-c3nc4ccccc4[nH]3)cc2)o1
growth [1]: 4.02% (active) | growth [2]: 83.5% (inactive) | growth [3]: 79% (inactive) | growth [4]: 101% (inactive) | growth [5]: 72.6% (inactive) | growth [6]: 74.9% (inactive) | growth [7]: 97.9% (inactive) | growth [8]: 82% (inactive) | growth [9]: 69.3% (inactive)

CCOc1ccccc1[C@H]1C(C(=O)c2ccc(Cl)cc2)C2(N[C@@H]1c1ccccc1)C(=O)Nc1ccccc12 (stereo partly drawn)
growth [1]: 10% (inactive) | growth [2]: -35% (active) | growth [3]: -28.3% (active) | growth [4]: 21% (inactive) | growth [5]: -9.52% (active) | growth [6]: 3.88% (active) | growth [7]: 6.07% (active) | growth [8]: 12.4% (inactive) | growth [9]: -31.1% (active)

COc1ccccc1NC(=O)N/N=C/c1c[nH]c2ccccc12
growth [1]: 36.2% (inactive) | growth [2]: 15.5% (inactive) | growth [3]: -22.8% (active) | growth [4]: 35.9% (inactive) | growth [5]: 6.55% (active) | growth [6]: 10.4% (inactive) | growth [7]: 6.44% (active) | growth [8]: 3.61% (active) | growth [9]: -6.01% (active)

O=C(N/N=C/c1ccsc1)c1[nH]c2ccc(Br)cc2c1-c1ccccc1
growth [1]: -21.6% (active) | growth [2]: -86% (active) | growth [3]: -85.3% (active) | growth [4]: -68% (active) | growth [5]: -50.9% (active) | growth [6]: -71% (active) | growth [7]: -59.4% (active) | growth [8]: -49.3% (active) | growth [9]: -25.6% (active)

CC(C)C[C@H](NC(=O)[C@@H]1CCCCCCCCCCC(=O)N[C@@H](CC(=O)N2CCC[C@@H]2C2CCCC2)C(=O)N1)B(O)O
growth [1]: -20% (active) | growth [2]: -79.2% (active) | growth [3]: -57.3% (active) | growth [4]: 4.22% (active) | growth [5]: -28.2% (active) | growth [6]: -80% (active) | growth [7]: -100% (active) | growth [8]: -35.7% (active) | growth [9]: -70.6% (active)

NS(=O)(=O)c1ccc(Nc2nc(N/N=C/c3cc(Br)c(O)c(Br)c3)nc(Nc3ccccc3)n2)cc1
growth [1]: 25.5% (inactive) | growth [2]: -14.3% (active) | growth [3]: 56.5% (inactive) | growth [4]: 41.2% (inactive) | growth [5]: 37.7% (inactive) | growth [6]: 28.9% (inactive) | growth [7]: 5.2% (active) | growth [8]: 61.7% (inactive) | growth [9]: -57.4% (active)

O=C(CCl)Nc1ccc(C(=O)/C=C/c2cc3ccccc3nc2Cl)cc1
growth [1]: -46.9% (active) and 51.1% (inactive) | growth [2]: -82.4% (active) and 45.6% (inactive) | growth [3]: -54.9% (active) and 52.1% (inactive) | growth [4]: -78.3% (active) and 48.9% (inactive) | growth [5]: -57.1% (active) and 24.9% (inactive) | growth [6]: 8.67% (active) and 39.7% (inactive) | growth [7]: -93.4% (active) and 51.1% (inactive) | growth [8]: -68.6% (active) and 22.5% (inactive) | growth [9]: -82.5% (active) and 54.9% (inactive)

CCOc1ccccc1NC(=O)N/C(N)=N/c1nc2ccccc2s1
growth [1]: 41.5% (inactive) | growth [2]: 23.1% (inactive) | growth [3]: -21.6% (active) | growth [4]: 25.5% (inactive) | growth [5]: 11% (inactive) | growth [6]: -5.6% (active) | growth [7]: 13.1% (inactive) | growth [8]: -0.458% (active) | growth [9]: -11.4% (active)

CC(C)(C)OC(=O)N1C/C(=C\c2ccc(F)cc2)C(=O)/C(=C/c2ccc(F)cc2)C1
growth [1]: 14.4% (inactive) | growth [2]: -88.1% (active) | growth [3]: -82.6% (active) | growth [4]: -67.7% (active) | growth [5]: -66.5% (active) | growth [6]: -81.5% (active) | growth [7]: -98% (active) | growth [8]: -90.7% (active) | growth [9]: -82.3% (active)

FC(F)(F)c1cc2c(Cl)ncnc2n1CCN1CCCCC1
growth [1]: 70.5% (inactive) | growth [2]: -3.05% (active) | growth [3]: 56% (inactive) | growth [4]: 34% (inactive) | growth [5]: 52.1% (inactive) | growth [6]: 8.04% (active) | growth [7]: -75.1% (active) | growth [8]: 93.9% (inactive) | growth [9]: -10.6% (active)

COc1ccc(N=Nc2c(N)nn3c(N)c(C#N)c(-c4ccc(C)cc4)nc23)cc1
growth [1]: 7.1% (active) | growth [2]: 56.2% (inactive) | growth [3]: 56.6% (inactive) | growth [4]: 67.2% (inactive) | growth [5]: 12.5% (inactive) | growth [6]: 45.4% (inactive) | growth [7]: 73% (inactive) | growth [8]: 43.5% (inactive) | growth [9]: 32.4% (inactive)

CC(=O)C[n+]1cccc2c3ccccc3ccc21
growth [1]: 77.2% (inactive) | growth [2]: 107% (inactive) | growth [3]: 84.6% (inactive) | growth [4]: 92.3% (inactive) | growth [5]: 77.7% (inactive) | growth [6]: 87.4% (inactive) | growth [7]: 114% (inactive) | growth [8]: 88.2% (inactive) | growth [9]: 8.54% (active)

Nc1nnc(-c2cncc(Br)c2)c(-c2c[nH]c3ccc(Br)cc23)n1
growth [1]: 26.1% (inactive) | growth [2]: 47.4% (inactive) | growth [3]: -14.4% (active) | growth [4]: 28.1% (inactive) | growth [5]: 50.4% (inactive) | growth [6]: 22.9% (inactive) | growth [7]: 74.7% (inactive) | growth [8]: 41.4% (inactive) | growth [9]: -4.92% (active)

O=C(N/N=C/c1ccc(-c2cccc([N+](=O)[O-])c2)s1)c1[nH]c2ccc(Br)cc2c1-c1ccccc1
growth [1]: 92.5% (inactive) | growth [2]: 88.4% (inactive) | growth [3]: 98.3% (inactive) | growth [4]: 99% (inactive) | growth [5]: 54.4% (inactive) | growth [6]: 82.9% (inactive) | growth [7]: 107% (inactive) | growth [8]: 109% (inactive) | growth [9]: 103% (inactive)

O=C1Nc2cc(-c3ccc(NS(=O)(=O)c4ccc(C(F)(F)F)cc4)cc3)ccc2/C1=C/c1ccc[nH]1
growth [1]: 18.1% (inactive) | growth [2]: -8.7% (active) | growth [3]: 9.69% (active) | growth [4]: 33.3% (inactive) | growth [5]: 0.78% (active) | growth [6]: 2.8% (active) | growth [7]: 30.5% (inactive) | growth [8]: 20.8% (inactive) | growth [9]: -26.2% (active)

O=C(c1ccc(O)cc1)C1[C@H](c2ccc(Cl)cc2)[C@@H](c2ccccc2)NC12C(=O)Nc1ccc(Br)cc12 (stereo partly drawn)
growth [1]: 2.46% (active) | growth [2]: -76.6% (active) | growth [3]: -41.1% (active) | growth [4]: -58.1% (active) | growth [5]: -22.1% (active) | growth [6]: -75% (active) | growth [7]: -88.6% (active) | growth [8]: -25.4% (active) | growth [9]: -61.1% (active)

Nc1cccc(-n2c(COc3ccc(I)cc3)nc3ccccc32)c1
growth [1]: 54.6% (inactive) and 99.2% (inactive) | growth [2]: 92.6% (inactive) and 99.7% (inactive) | growth [3]: 95.9% (inactive) and 99.7% (inactive) | growth [4]: 86.3% (inactive) and 104% (inactive) | growth [5]: 67.9% (inactive) and 98.9% (inactive) | growth [6]: 76% (inactive) and 102% (inactive) | growth [7]: 118% (inactive) and 113% (inactive) | growth [8]: 87.9% (inactive) and 99.6% (inactive) | growth [9]: 72.2% (inactive) and 102% (inactive)

CSc1ccc(OCc2nc3ccccc3n2-c2cccc(NS(C)(=O)=O)c2)cc1
growth [1]: 99.4% (inactive) and 78.4% (inactive) | growth [2]: 131% (inactive) and 105% (inactive) | growth [3]: 105% (inactive) and 98.3% (inactive) | growth [4]: 102% (inactive) and 94.4% (inactive) | growth [5]: 89.9% (inactive) and 55.7% (inactive) | growth [6]: 101% (inactive) and 70.6% (inactive) | growth [7]: 122% (inactive) and 112% (inactive) | growth [8]: 103% (inactive) and 78.8% (inactive) | growth [9]: 110% (inactive) and 98.2% (inactive)

O=C(Cc1c(-c2ccccc2[N+](=O)[O-])n(-c2ncnc3c2c(-c2ccccc2)c(-c2ccccc2)n3Cc2ccccc2)[nH]c1=O)c1ccc(Cl)c(Cl)c1
growth [1]: 6.14% (active) | growth [2]: -17.2% (active) | growth [3]: 2.32% (active) | growth [4]: 31.3% (inactive) | growth [5]: 11.9% (inactive) | growth [6]: 13.7% (inactive) | growth [7]: 24.9% (inactive) | growth [8]: 15.7% (inactive) | growth [9]: -23.5% (active)

COc1ccc2[nH]c(O)c(N=Nc3nc(-c4ccc(Br)cc4)cs3)c2c1
growth [1]: -27.2% (active) | growth [2]: 35% (inactive) | growth [3]: 50.3% (inactive) | growth [4]: 4.99% (active) | growth [5]: -16.4% (active) | growth [6]: -63.1% (active) | growth [7]: 51.4% (inactive) | growth [8]: 55.6% (inactive) | growth [9]: -7.45% (active)

Cn1cc(Nc2ncnc(-c3ccc(N4CCCC4)c(C#N)c3)n2)cn1
growth [1]: 84.9% (inactive) | growth [2]: 76.1% (inactive) | growth [3]: 8.16% (active) | growth [4]: 57.6% (inactive) | growth [5]: 66.5% (inactive) | growth [6]: 51.2% (inactive) | growth [7]: 68.6% (inactive) | growth [8]: 55.2% (inactive) | growth [9]: 16.7% (inactive)

Cc1ccc(NC(=O)N/N=C/c2c[nH]c3ccccc23)c(C)c1
growth [1]: 46.7% (inactive) | growth [2]: 17.2% (inactive) | growth [3]: -14.3% (active) | growth [4]: 24.8% (inactive) | growth [5]: 7.55% (active) | growth [6]: -15.3% (active) | growth [7]: -11.2% (active) | growth [8]: -25.5% (active) | growth [9]: 3.12% (active)

N#CC1=C(c2ccco2)Nc2c(c(-c3ccccc3)nn2-c2ccccc2)C12C(=O)Nc1ccc(Cl)cc12 (stereo not drawn)
growth [1]: 26.6% (inactive) | growth [2]: 15.4% (inactive) | growth [3]: 53.7% (inactive) | growth [4]: 15.9% (inactive) | growth [5]: 21.3% (inactive) | growth [6]: -73.1% (active) | growth [7]: 64.8% (inactive) | growth [8]: 52.1% (inactive) | growth [9]: 42.3% (inactive)

COc1ccc(-c2cc(C(=O)N=Nc3c(O)[nH]c4ccc(Cl)cc34)c3ccccc3n2)cc1
growth [1]: 102% (inactive) | growth [2]: 107% (inactive) | growth [3]: 44.4% (inactive) | growth [4]: 7.42% (active) | growth [5]: 19.2% (inactive) | growth [6]: 65.6% (inactive) | growth [7]: 19.3% (inactive) | growth [8]: 28% (inactive) | growth [9]: 74.9% (inactive)
